Measurements taken from PubChem BioAssay.
Active and inactive are the calls of the source.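 Rule for the calls, unless noted: active = compounds lowering colon cancer cell viability after pretreatment blocking the GSK3B kinase; inactive = the rest.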 Residues, ends and D or L forms follow the SMILES beside them.

What was measured:
[1] = stimulators of nuclear beta-catenin in C2C12, primary screen, imaging, WNT3A-conditioned medium, mouse C2C12, NPC library (AID 1117326; in the data active = nuclear beta-catenin stimulation mostly above about 4.2%, no sharp cut-off; inactive = mostly below about 10%; note: reference of the scale not given here); settings: stronger effect = higher value
[2] = stimulators of insulin release from INS-1E, primary screen, cell-based, 5 mM glucose, NPC library (AID 1117329;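 active = compound raises insulin release from rat beta cells at 5 mM glucose, no numeric limit stated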; note: reference of the scale not given here); settings: rat INS-1E insulin secretion, at 10 µM, stronger effect = higher value
[3] = growth inhibition of GSK3B-pretreated HCT116 cells – cell-based, CellTiter-Glo, 0.2 to 20 µM (AID 1117336); settings: HCT116 viability after GSK3B inhibitor, at 20 µM, stronger effect = higher value
[4] = inhibition of endothelial tube formation, primary screen, imaging, VEGF stimulated, CD31 staining, tube area, NPC library (AID 1117340;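 active = compound that reduces growth-factor-driven endothelial tube area in a mixed cell culture, no cutoff stated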); settings: VEGF-stimulated ADSC/ECFC co-culture, at 10 µM, stronger effect = higher value
[5] = glucagon-like peptide 1 release enhancers, primary assay, NCI-H716 cell line, NPC library (AID 1117341;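 active = compound raises GLP1 secretion from the human gut endocrine cells, with no numeric limit stated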; note: reference of the scale not given here); settings: NCI-H716 cells, at 10 µM, stronger effect = higher value
[6] = HCT116 colon cancer cell growth inhibition, primary screen, CellTiter-Glo luminescence, NPC library (AID 1117342;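 active = compounds that lower survival of HCT116 colon cancer cells in the luminescence readout, no numeric limit stated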); settings: at 20 µM (top of the series)
[7] = CellTiter-Glo luminescent readout of SW480 viability loss, NPC library primary (AID 1117343;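 active = compounds that lower viability of the colon cancer cells in the luminescence readout, with no numeric limit stated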); settings: CellTiter-Glo luminescence; at 20 µM (top of the series)
[8] = decreased DLD-1 cellular survival, CellTiter-Glo luminescent readout, NPC compound collection, primary HTS (AID 1117346;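 active = compounds that lower survival of DLD-1 colon cancer cells in the luminescence readout, no cutoff given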); settings: DLD-1 viability, CellTiter-Glo luminescence; at 20 µM (top of the series)

O=C(Nc1ccc([N+](=O)[O-])cc1)Nc1ccc([N+](=O)[O-])cc1
active: tube area decrease [4] 62.3%
inactive: nuclear beta-catenin stimulation ([1]; at 10 µM) 3.2% | insulin secretion stimulation [2] -3.6% | viability decrease [3] -7.9% | GLP1 secretion stimulation [5] -0.9% | inhibition of viability [6] -44.5% | viability decrease (inhibition) [7] 44.3% | viability decrease (inhibition) [8] -16.4%
1.9%: nuclear beta-catenin stimulation ([1]; stimulation, at 2 µM)

CCOc1ccc(NS(=O)(=O)c2ccc(N)cc2)nn1
inactive: nuclear beta-catenin stimulation ([1]; at 10 µM) -0.3% | insulin secretion stimulation [2] -0.2% | viability decrease [3] 1.55% | tube area decrease [4] -25.2% | GLP1 secretion stimulation [5] 2.6% | inhibition of viability [6] -1.7% | viability decrease (inhibition) [7] 29.4% | viability decrease (inhibition) [8] 4.15%
0.4%: nuclear beta-catenin stimulation ([1]; stimulation, at 2 µM)

O=C(c1ccco1)N1CCNCC1
-0.4%: nuclear beta-catenin stimulation ([1]; stimulation, at 2 µM)
inactive: nuclear beta-catenin stimulation ([1]; at 10 µM) 4.5% | insulin secretion stimulation [2] 0.1% | viability decrease [3] -3.6% | tube area decrease [4] -16.6% | GLP1 secretion stimulation [5] -0.5% | inhibition of viability [6] -8.9% | viability decrease (inhibition) [7] -21.1% | viability decrease (inhibition) [8] 5.4%

CC(=O)Nc1ccc(/C=N/NC(N)=S)cc1
0.5%: nuclear beta-catenin stimulation ([1]; stimulation, at 2 µM)
inactive: nuclear beta-catenin stimulation ([1]; at 10 µM) 0.3% | insulin secretion stimulation [2] -2.3% | viability decrease [3] -4.65% | tube area decrease [4] -8.1% | GLP1 secretion stimulation [5] 4.3% | inhibition of viability [6] 13.3% | viability decrease (inhibition) [7] 13% | viability decrease (inhibition) [8] -1.8%

O=C(CCN1CCC(c2ccccc2)C1)c1ccc2c(c1)OCCO2 (configuration not stated)
inactive: nuclear beta-catenin stimulation ([1]; at 10 µM) 12.8% | insulin secretion stimulation [2] 0% | viability decrease [3] 11.6% | GLP1 secretion stimulation [5] 1.4% | inhibition of viability [6] -10.2%
0.5%: nuclear beta-catenin stimulation ([1]; stimulation, at 2 µM)
active: tube area decrease [4] 17% | viability decrease (inhibition) [7] 158% | viability decrease (inhibition) [8] 101%

O=C(CCN1CCN2CCCC2C1)N1c2ccccc2Sc2ccc(Cl)cc21 (configuration not stated)
active: insulin secretion stimulation [2] 63.8% | inhibition of viability [6] 61.4% | viability decrease (inhibition) [7] 99.3%
0.2%: nuclear beta-catenin stimulation ([1]; stimulation, at 2 µM)
inactive: nuclear beta-catenin stimulation ([1]; at 10 µM) 1.1% | viability decrease [3] 49.9% | tube area decrease [4] 8% | GLP1 secretion stimulation [5] 8.5% | viability decrease (inhibition) [8] 49.5%

CC(C(O)c1ccccc1)N(C)CCOC(c1ccccc1)c1ccccc1 (configuration not stated)
2.3%: nuclear beta-catenin stimulation ([1]; stimulation, at 2 µM)
inactive: nuclear beta-catenin stimulation ([1]; at 10 µM) 4.3% | insulin secretion stimulation [2] 2.45% | tube area decrease [4] 14.1% | GLP1 secretion stimulation [5] 7.4%
active: viability decrease [3] 77.3% | inhibition of viability [6] 86.9% | viability decrease (inhibition) [7] 133% | viability decrease (inhibition) [8] 81.5%

CC(=O)N[C@@H](CO)C(=O)N[C@@H](CC(=O)O)C(=O)N[C@@H](CCCCN)C(=O)N1CCC[C@H]1C(=O)O (Ac-SDKP-OH)
inactive: nuclear beta-catenin stimulation ([1]; at 10 µM) 0.3% | insulin secretion stimulation [2] 1.8% | viability decrease [3] -7.1% | tube area decrease [4] -14.3% | GLP1 secretion stimulation [5] -1.6% | inhibition of viability [6] -0.1% | viability decrease (inhibition) [7] -6% | viability decrease (inhibition) [8] 7%
0.6%: nuclear beta-catenin stimulation ([1]; stimulation, at 2 µM)

Cc1[nH]cnc1C[C@H]1CCc2c(C)c3ccccc3n2C1=O
0.9%: nuclear beta-catenin stimulation ([1]; stimulation, at 2 µM)
inactive: nuclear beta-catenin stimulation ([1]; at 10 µM) 9.2% | insulin secretion stimulation [2] -0.4% | GLP1 secretion stimulation [5] -2.3%
active: viability decrease [3] 57.2% | tube area decrease [4] 55% | inhibition of viability [6] 92.8% | viability decrease (inhibition) [7] 69.2% | viability decrease (inhibition) [8] 65.3%

O=C(CS)Nc1ccccc1
-0.2%: nuclear beta-catenin stimulation ([1]; stimulation, at 2 µM)
inactive: nuclear beta-catenin stimulation ([1]; at 10 µM) 0.5% | insulin secretion stimulation [2] 6.4% | viability decrease [3] -38.2% | tube area decrease [4] 4.3% | GLP1 secretion stimulation [5] -2.3% | inhibition of viability [6] -19.3% | viability decrease (inhibition) [7] -2.4% | viability decrease (inhibition) [8] -12.9%

CC(C)(Oc1ccc(Cl)cc1)C(=O)OCCCOC(=O)C(C)(C)Oc1ccc(Cl)cc1
inactive: nuclear beta-catenin stimulation ([1]; at 10 µM) 0.7% | insulin secretion stimulation [2] 0.5% | viability decrease [3] 11% | tube area decrease [4] 2.3% | GLP1 secretion stimulation [5] -0.1% | inhibition of viability [6] 5.6% | viability decrease (inhibition) [7] 8.9% | viability decrease (inhibition) [8] 4%
2.2%: nuclear beta-catenin stimulation ([1]; stimulation, at 2 µM)

COc1ccc2c(c1)CCCC2=O
inactive: nuclear beta-catenin stimulation ([1]; at 10 µM) 1.5% | insulin secretion stimulation [2] 1.3% | viability decrease [3] 5.2% | tube area decrease [4] 13.5% | GLP1 secretion stimulation [5] 0.1% | inhibition of viability [6] 8.5% | viability decrease (inhibition) [7] -3.8% | viability decrease (inhibition) [8] -12%
-0.1%: nuclear beta-catenin stimulation ([1]; stimulation, at 2 µM)

COc1ccc2nc(NC(=O)Nc3ccccc3)sc2c1
0%: nuclear beta-catenin stimulation ([1]; stimulation, at 2 µM)
inactive: nuclear beta-catenin stimulation ([1]; at 10 µM) 0.5% | insulin secretion stimulation [2] 1.3% | viability decrease [3] 11.7% | tube area decrease [4] 2.4% | GLP1 secretion stimulation [5] -1.4% | inhibition of viability [6] 43% | viability decrease (inhibition) [7] -1.6% | viability decrease (inhibition) [8] 24%
